# Source: PubChem BioAssay AID624123 (The Scripps Research Institute Molecular Screening Center, 2012)
# Unmarked numbers belong to inactive results. No rule for the calls is given here.
# Assay: GFP fluorescence inhibitors and quenchers, late-stage follow-up, artefact control for Rin1-Abl interaction inhibitor project, biochemical, dose response, round 1 (AID 624123)
# Conditions: GFP fluorescence interference/quenching counterscreen
row,SMILES,IC50
1,CN(C(=O)c1ccc(NC(=O)Cc2ccc(NC(=O)C3CCN(C(=O)c4cccc(F)c4)CC3)cc2)cc1)C1CC1,> 67.5 µM
2,CN(C(=O)c1ccc(NC(=O)Cc2ccc(NC(=O)C3CCN(C(=O)c4ccc(F)cc4)CC3)cc2)cc1)C1CC1,> 67.5 µM
3,CN(C(=O)c1ccc(NC(=O)Cc2ccc(NC(=O)C3CCN(C(=O)c4ccccc4)CC3)cc2)cc1)C1CC1,> 67.5 µM
4,COc1ccc(C(=O)N2CCC(C(=O)Nc3ccc(CC(=O)Nc4ccc(C(=O)N(C)C5CC5)cc4)cc3)CC2)cc1,> 67.5 µM
